High-throughput results (PubChem)
Sampled rows, rich in hits. Any-hit rate of the full collection: about 18%.
PLK1 PBD block = PLK1 (human) polo-box domain binding inhibition | P53350 | Plk1 PBD binding of FITC phosphopeptide, fluorescence polarization | Potency, µM, usual class: inhibitors | actives 2.8% (n = 360,000) | AID 720504; further: series mostly up to about 57 µM; nearly all actives have a fitted effect of over 65% in size
VDR inh = inhibitors of human vitamin D receptor | VDR-SRC2-3 peptide fluorescence polarization, 2 h | Potency, µM, most hits filed as inhibitors | actives 0.93% (n = 400,000) | AID 504847 | P11473
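Two reagent solutions held at 4 deg C in the dark were dispensed, compounds pinned at 23 nl, and the mixture incubated 2 h at room temperature. Read-out: fluorescence polarization of VDR–SRC2-3 peptide binding.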
TDP1 cell noCPT = qHTS for Inhibitors of human tyrosyl-DNA phosphodiesterase 1 (TDP1): qHTS in cells in absence of CPT; DT40 Tdp1-/- hTDP1 cells, no CPT, ATP luminescence, 48 h; Potency, µM (doses to about 46.2 µM), most hits filed as inhibitors; actives 15% (n = 420,000); AID 686978, 2013; further: nearly all actives have a fitted effect of over 55% in size
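Readout: luminescence from CellTiter-Glo after 30 min in the dark at RT. Cells: DT40 Tdp1-/- with stable hTDP1, 400/well. Exposure: compounds alone, ≥48 hr, 37 °C.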
GCN5L2 inh = GCN5L2 (KAT2A) acetyltransferase inhibition. GCN5L2 HAT assay, ThioGlo1 CoA-SH fluorescence. Potency, µM (doses to about 58.9 µM), actives largely listed as inhibitors. actives 0.21% (n = 390,000). AID 504327
Target sequence (Q92830 whole entry, looked up): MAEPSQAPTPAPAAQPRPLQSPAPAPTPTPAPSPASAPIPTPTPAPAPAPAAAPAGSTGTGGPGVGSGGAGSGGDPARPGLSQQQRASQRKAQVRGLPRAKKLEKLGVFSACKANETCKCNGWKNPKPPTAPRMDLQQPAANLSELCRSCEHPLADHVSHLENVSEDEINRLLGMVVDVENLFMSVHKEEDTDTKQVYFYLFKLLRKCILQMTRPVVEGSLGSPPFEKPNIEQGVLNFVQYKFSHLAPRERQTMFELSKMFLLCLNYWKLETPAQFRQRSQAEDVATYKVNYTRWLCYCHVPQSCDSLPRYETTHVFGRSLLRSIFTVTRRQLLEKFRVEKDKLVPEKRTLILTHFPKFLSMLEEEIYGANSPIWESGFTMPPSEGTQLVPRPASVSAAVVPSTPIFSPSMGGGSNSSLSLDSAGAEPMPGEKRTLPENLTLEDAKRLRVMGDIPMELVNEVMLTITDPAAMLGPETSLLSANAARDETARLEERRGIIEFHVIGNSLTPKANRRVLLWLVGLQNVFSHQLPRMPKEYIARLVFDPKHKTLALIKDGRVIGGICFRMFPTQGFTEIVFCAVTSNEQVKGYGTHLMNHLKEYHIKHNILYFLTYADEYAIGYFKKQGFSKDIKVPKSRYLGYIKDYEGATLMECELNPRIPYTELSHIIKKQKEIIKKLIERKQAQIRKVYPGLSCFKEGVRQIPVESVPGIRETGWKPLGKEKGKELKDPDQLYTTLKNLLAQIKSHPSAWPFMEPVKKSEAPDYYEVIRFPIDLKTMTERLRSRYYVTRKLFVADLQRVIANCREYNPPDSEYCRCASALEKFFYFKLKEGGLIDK
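Preincubate 20nM GCN5L2 with compound 15 min, RT → add 50uM ThioGlo1 + 75uM H3(1-25) + 70uM acetyl-CoA → read fluorescence 0 and 20 min. Primary qHTS; fluorescent artifacts likely.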
TDP1 cell CPT = DT40-hTDP1 cell growth loss with CPT. chicken DT40 Tdp1-/-;hTDP1 cells + 20 nM CPT, ATP luminescence, 48 h. Potency, µM (series often up to 46.2 µM), usual class: inhibitors. actives 12% (n = 420,000); further: nearly all actives have a fitted effect of over 55% in size
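Chicken DT40 Tdp1-/- cells complemented with human TDP1, 400 cells/well, exposed to compounds plus 20 nM camptothecin for at least 48 h at 37 C; viability read as ATP content by CellTiter-Glo luminescence.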
TDP1 block = inhibitors of human tyrosyl-DNA phosphodiesterase TDP1; recombinant TDP1, AlphaScreen DNA substrate cleavage; Potency, µM (titrated, usually from 130 µM), usual class: inhibitors; actives 0.28% (n = 350,000); further: nearly all actives have a fitted effect of over 40% in size
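Tdp1 1 nM final; 15 min RT w/ cpd; substrate 15 nM, 5 min; beads 10 ug/ml, 10 min; AlphaScreen read. Neg ctrl: no enzyme.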
Hits are given with their value; . = inactive; ? = inconclusive; / = not tested or not shown; [ ] = another dose, or the depositor's remark. The call rests on the fitted dose curve; in most records, active means well fitted curve in the direction sought with a large enough effect; inconclusive means small, poorly fitted or top-dose-only effect, or another doubt; inactive means no such curve, though single readings can be large; an effect the other way counts as inactive or inconclusive.

SMILES	PLK1 PBD block	VDR inh	TDP1 cell noCPT	GCN5L2 inh	TDP1 cell CPT	TDP1 block
O=C(NC1CCN(Cc2ccccc2)CC1)c1ccc2c(c1)[nH]c(=O)n2Cc1ccc(F)cc1	.	.	?	.	?	.
Cc1ccc(CNc2oc(-c3ccco3)nc2C#N)cc1	.	.	?	.	.	.
COc1ccc(CN2CCN(C(=O)C3CCN(C(=O)Nc4ccccc4)CC3)CC2)cc1OC	.	.	?	.	.	.
CCCCC[C@@H](C)N1C[C@@H](COCc2ccccc2)Oc2cc(N3CC[C@H](O)C3)ccc2S1(=O)=O	.	/	16µM	/	?	/
CCC1CN(C(=O)N2CCC(C(=O)NCCc3ccccc3OC)CC2)c2ccccc2O1 (configuration not stated)	.	.	13µM	.	?	.
CCCCCCCCCC[n+]1ccc(/C=C/c2ccc(N(C)C)cc2)c2ccccc21	/	/	0.32µM	/	0.35µM	/
CCN(C(=O)C1CCN(S(=O)(=O)c2ccc3c(c2)CCCN3C(=O)C2CCC2)CC1)c1cccc(C)c1	/	.	18µM	.	16µM	.
O=C(NNC(=S)Nc1ccc(F)cc1)C1CC1c1ccc(Cl)cc1 (configuration not stated)	.	.	?	.	?	.
COc1ccccc1CNC(=O)c1ccc(-c2nc(CS(=O)c3ccc(C)cc3)c(C)o2)cc1 (configuration not stated)	/	.	13µM	.	?	.
O=C(Nc1nccs1)c1ccccc1Br	.	.	.	.	.	/
Clc1ccccc1CNc1nc2ccccc2c2nc(-c3ccccc3)nn12	/	.	.	.	.	.
CCOC(=O)C(CC)(CC)C(=O)/C=C/c1ccc(OC)cc1	.	.	18µM	.	?	/
CCN(CC)/[N+]([O-])=N/Oc1cc(O/N=[N+](\[O-])N(C)C)c([N+](=O)[O-])cc1[N+](=O)[O-]	/	?	/	/	/	.
CCOC(=O)Cc1[nH]nc2c1C(c1cccc(OC)c1OC)C(C#N)=C(N)O2 (configuration not stated)	.	.	.	.	.	.
O=C(Nc1csc([N+](=O)[O-])c1)Nc1ccccc1Cl	.	.	23.1µM	.	20.6µM	/
COc1ccccc1CNC(=O)c1cc2c(=O)n(Cc3cccs3)ccc2nc1C	/	.	?	.	?	.
CC(=O)N(Cc1ccc(F)cc1)Cc1nc2ccccc2c(=O)[nH]1	.	.	?	.	?	.
Cc1cc(-n2c(=O)[nH]c(=O)n(C)c2=O)ccc1Oc1ccc(S(=O)(=O)C(F)(F)F)cc1	/	/	17µM	/	?	/
O=C(NNC(=O)c1ccccc1-n1cccc1)c1cccnc1	.	/	.	/	.	/
O=C(NCc1nc2ccccc2[nH]1)c1ccc(Cl)c(S(=O)(=O)N2CCCC2)c1	.	.	?	.	.	.
O=C(NCC(c1ccc2c(c1)OCO2)N1CCN(c2ccccc2)CC1)c1ccc(F)c(F)c1 (configuration not stated)	/	.	2.3µM	.	5.2µM	.
Cn1c(=O)n(C)c2cc(N3CCOCC3)c(NC(=O)c3ccccc3Br)cc21	/	.	.	.	?	.
N#CCC(=O)Nc1ccc(C(=O)OCC(=O)NC2CCCCCC2)cc1	.	.	.	.	.	.
Cc1ccc([C@H]2C[C@H](n3cc(COC(=O)c4ccccc4)nn3)[C@@H](O)CN2CC2CCCCC2)cc1	.	/	21µM	/	?	/
COc1ccc(C(=O)c2cc([N+](=O)[O-])ccc2N2CCOCC2)cc1	.	.	0.0326µM	.	0.0259µM	.
SMILES	PLK1 PBD block	VDR inh	TDP1 cell noCPT	GCN5L2 inh	TDP1 cell CPT	TDP1 block
COc1ccc(Cl)cc1C(=O)Nc1cccc(-c2ccc3nncn3n2)c1	.	.	.	.	?	/
CC1CC(C)(C)CC2(C1)NC(=O)N(CC(=O)N1CCN(Cc3ccc(C#N)cc3)CC1)C2=O (configuration not stated)	.	.	5.2µM	.	8.2µM	.
CCCOc1ccc(CN(CCC#N)C(=S)NC(=O)c2ccccc2)cc1	.	.	5.2µM	.	7.3µM	/
Cc1cccc(NC(=O)C(=O)NCC(c2cccnc2)N2CCN(Cc3ccccc3)CC2)c1 (configuration not stated)	/	.	16µM	.	23µM	.
CCOC(=O)N1CCN(C(=O)COc2cccc3c2CCN(Cc2cccc(C)c2)C3=O)CC1	.	.	14.6µM	.	23.1µM	.
Cc1nc(NC(=O)CSc2nc(N)cc(N)n2)sc1C	.	.	.	.	.	.
CCCOc1ccccc1C(=O)Nc1ccc(-c2nc3ccc(C)cc3s2)cc1	/	.	/	.	/	.
CCn1c(COc2ccc(Cl)cc2)nnc1SC1CCc2ccccc2C1=O (configuration not stated)	.	.	20.6µM	.	?	.
Cc1cccnc1C(NC(=O)C1CCN(CCCc2ccccc2)CC1)c1ccc(F)cc1 (configuration not stated)	.	/	23µM	/	?	/
CCN(c1ccccc1)S(=O)(=O)c1cccc(C(=O)OCc2nc3sc(C)c(C)c3c(=O)[nH]2)c1	.	.	.	.	.	.
C=CCn1c(=O)c2ccccc2n2c(SCC(=O)Nc3sc(C(=O)N(CC)CC)c(C)c3C(=O)OCC)nnc12	?	.	15µM	.	23µM	.
O=[N+]([O-])c1ccc(O)c(C=Nc2cccc3ccccc23)c1	.	.	.	.	.	.
Cc1ccc(C(=O)CSc2n[nH]c(C)n2)cc1	30µM	?	.	.	.	.
O=C(CSc1nc(=O)[nH]c2c1CCCC2)Nc1ccccc1C(F)(F)F	/	.	?	.	?	.
